Only some compounds are listed: those with a hit (about 8.1% of all), similar ones and a draw of the others.
MCF10A rerep: induces DNA re-replication in MCF 10a normal breast cells. MCF 10A DNA re-replication, Hoechst nuclear intensity, 48 h. Potency, µM (highest dose often 46.1 µM), hits mostly activators. 350,000 compounds, 2.9% hits; also: nearly all actives have a fitted effect of over 50% in size
KB-V1 MDR tox: KB-V1 MDR subline cytotoxicity; KB-V1 MDR cells viability, CellTiter-Glo, 72 h; Potency, µM (highest dose often 46.1 µM), actives largely listed as cytotoxic; 400,000 compounds, 3.4% hits; AID 1347076; also: nearly all actives have a fitted effect of over 60% in size
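Potencies derive from concentration-effect curves fitted to normalized luminescence (CellTiter-Glo) of KB-V1 cells treated for 72 h at 37 degrees C in phenol-red-free DMEM containing 10% FBS.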
KB-3-1 cytotox: KB-3-1 parental cell cytotoxicity. KB-3-1 viability, CellTiter-Glo ATP luminescence, 72 h. Potency, µM (top dose mostly 46.1 µM), usual class: cytotoxic. 400,000 compounds, 1.4% hits; also: nearly all actives have a fitted effect of over 60% in size
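KB-3-1 parental drug-naive adenocarcinoma cells in DMEM/10% FBS, incubated 72 h at 37 C with pin-transferred compounds across a concentration series. Viability by CellTiter-Glo luminescence; concentration-response curves fitted after normalization.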
SW480 rerep: DNA re-replication induction in SW480 cells | 340,000 compounds, 1.8% hits | AID 624297 | Potency, µM (highest dose often 46.1 µM), most hits filed as activators | SW480 DNA re-replication, Hoechst DNA content imaging, 48 h; also: nearly all actives have a fitted effect of over 55% in size
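Per well, 250 cells were exposed to pinned compound for 48 hr. Nuclear DNA was visualised with Hoechst (40 min, 37 C) and total object intensity recorded by fluorescence scanning.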
ELG1 repair inh: ELG1-dependent DNA repair inhibition | HEK293T ELG1-luciferase reporter, luminescence, 16 h; DNA damage induced by 5-fluorouridine | Potency, µM (doses to about 46.1 µM), actives largely listed as inhibitors | 330,000 compounds, 2.3% hits | AID 504467; also: nearly all actives have a fitted effect of over 55% in size
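Reporter activity after DNA damage by 5-fluorouridine is monitored. Compound-treated cells incubate 16 hr at 37 °C, then ONE-Glo is added for 30 min before luminescence reading.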
Each line names hits and unclear results; the compound was inactive in the other large screens. Calls follow the shape of the dose curve; as a rule, active = well fitted curve in the direction sought with a large enough effect; inconclusive = small, poorly fitted or top-dose-only effect, or another doubt; inactive = no such curve, though single readings can be large; an effect the other way counts as inactive or inconclusive.

CC(O)CNc1nc2c(c(=O)n(C)c(=O)n2C)n1C/C=C/c1ccccc1 (stereo unspecified)	KB-V1 MDR tox inconclusive, ELG1 repair inh 23µM
Cn1c(=O)c2c(nc(NCc3ccc4c(c3)OCO4)n2Cc2ccccc2)n(C)c1=O	MCF10A rerep inconclusive, KB-3-1 cytotox 23.1µM, SW480 rerep inconclusive, ELG1 repair inh 16.4µM
COc1cc(NC(=O)c2cc(C)nc3ccccc23)cc(OC)c1	none
COCC(C)NC(=O)c1ccc2nc(-c3ccccc3)c(-c3ccccc3)nc2c1 (stereo unspecified)	KB-V1 MDR tox inconclusive, ELG1 repair inh inconclusive
COc1cccc(CC(=O)n2nc(N)c3cc4ccc(OC)cc4nc32)c1	MCF10A rerep inconclusive, ELG1 repair inh 9.2µM
Cc1ccc(NC(=O)CCNC(=O)c2ccccc2Cl)cc1S(=O)(=O)N(C)C	none
CCc1cccc(NC(=O)c2ccc(Cn3nc(C)cc3C)o2)c1	KB-V1 MDR tox 15µM
CCN(c1ccccc1)S(=O)(=O)c1ccc(OC)c(NC(=O)Cc2ccc(OC)c(OC)c2)c1	ELG1 repair inh 18µM
CC(=O)c1cccc(NC(=S)NC(=O)c2cncc(Br)c2)c1	KB-V1 MDR tox inconclusive, KB-3-1 cytotox inconclusive, ELG1 repair inh inconclusive
CCC1(C)Cc2ccccc2-c2nc(-c3ccccc3)oc(=O)c21 (stereo unspecified)	MCF10A rerep inconclusive, KB-V1 MDR tox 16.4µM, KB-3-1 cytotox inconclusive
O=C(NCc1ccccc1Cl)c1ccc(Cn2cc(C(F)(F)F)ccc2=O)cc1	KB-V1 MDR tox 6.51µM
Cc1[nH]c2ccccc2c1Cc1nnc(SCCC#N)o1	none
CCOC(=O)c1cnc2ccc(OCC)cc2c1N1CCN(c2ccccc2OC)CC1	MCF10A rerep 18µM, KB-V1 MDR tox inconclusive, KB-3-1 cytotox inconclusive, ELG1 repair inh 15µM
COc1ccc(C)cc1S(=O)(=O)N1CCN(C(=O)c2ncoc2-c2cccc(C)c2)CC1	KB-V1 MDR tox inconclusive
CCN(CC)c1ccc(/C=C(\C#N)C(N)=O)cc1	ELG1 repair inh inconclusive
Cc1nn(Cc2c(Cl)cccc2Cl)c(C)c1NC(=O)c1sc2ccccc2c1Cl	MCF10A rerep 10µM, SW480 rerep inconclusive
Fc1ccc2nc(Nc3nc4cc5c(cc4s3)OCCO5)sc2c1	MCF10A rerep 15µM, KB-V1 MDR tox inconclusive, KB-3-1 cytotox inconclusive, ELG1 repair inh inconclusive
COc1ccccc1N(C)S(=O)(=O)c1ccc(Cl)c(C(=O)NCCCN2CCOCC2)c1	KB-V1 MDR tox inconclusive
CN(Cc1cnc2nc(N)nc(N)c2n1)c1ccc(C(=O)NC(CCC(=O)O)C(=O)O)cc1C(F)(F)F (stereo unspecified)	KB-V1 MDR tox inconclusive, KB-3-1 cytotox 0.013µM (no result: ELG1 repair inh)
CCOc1cc(/C=N/O)cc(Br)c1OCC	MCF10A rerep inconclusive, KB-V1 MDR tox inconclusive, ELG1 repair inh inconclusive
COc1ccc(Cl)cc1C(=O)NCC(c1ccco1)N1CCCC1 (stereo unspecified)	KB-V1 MDR tox 9.2µM
COc1cc(C2c3cc4c(cc3OC(Nc3ccc(C(=O)O)cc3)C2C)OCO4)cc(OC)c1OC (stereo unspecified)	MCF10A rerep 1.3µM, KB-3-1 cytotox 0.18µM, SW480 rerep 0.65µM (no result: ELG1 repair inh)
FC(F)(F)c1cc(-c2ccccc2)nc(NC2CCCC2)n1	MCF10A rerep 7.31µM
O=c1c(-c2ccccc2)nnc2sc(COc3ccc(Br)cc3)nn12	none
COc1cccc(NC(=S)NC(=O)c2cncc(Br)c2)c1	KB-3-1 cytotox inconclusive, SW480 rerep 18.4µM (no result: ELG1 repair inh)
O=C(C1CCCN(S(=O)(=O)c2cccc3nsnc23)C1)N1CC=C(c2ccccc2)CC1 (stereo unspecified)	KB-V1 MDR tox inconclusive, KB-3-1 cytotox inconclusive, ELG1 repair inh inconclusive
O=c1cc(N2CCCCC2)c(-c2ccccc2)n[nH]1	none
O=C(c1ccco1)N1CCN(c2ncnc3c2cnn3-c2ccccc2)CC1	MCF10A rerep inconclusive, KB-3-1 cytotox inconclusive
CCCC(C)C(=O)Nc1nc(C)c(-c2csc(Nc3cc(OC)ccc3OC)n2)s1 (stereo unspecified)	MCF10A rerep inconclusive, KB-3-1 cytotox inconclusive, ELG1 repair inh 18.4µM
COC(=O)CSc1nc(-c2cccs2)ccc1C#N	MCF10A rerep inconclusive, SW480 rerep inconclusive, ELG1 repair inh inconclusive
COc1ccc(CCNC(=O)c2ccccc2NC(=O)c2ccco2)cc1OC	ELG1 repair inh 18µM
CC(=O)c1ccccc1NC(=O)COC(=O)/C=C/c1cccs1	none
CCCCOc1ccc(C)cc1CN(CCO)CCO	none
CN(C)/C=N/c1nc2ncc(-c3ccc(Cl)cc3)c(/N=C/N(C)C)n2n1	KB-V1 MDR tox 6.5µM, KB-3-1 cytotox inconclusive
Cn1c(CC(=O)Nc2ccc(Cl)c(Cl)c2)nnc1SCC(=O)Nc1nccs1	none
CC(C)(C)OC(=O)NCCc1nnc(SCc2ccccc2Cl)o1	ELG1 repair inh inconclusive
Cc1nc(-c2ccc(NC(=O)/C=C\C(=O)O)cc2)cs1	ELG1 repair inh inconclusive
Cc1nn(-c2ccc(F)cc2)c(-n2cccc2)c1C(=O)NCCCN1CCN(c2cccc(Cl)c2)CC1	KB-V1 MDR tox 10µM, KB-3-1 cytotox inconclusive (no result: MCF10A rerep, SW480 rerep, ELG1 repair inh)
O=C(C[n+]1ccncc1Cl)c1ccc(F)cc1	none (no result: MCF10A rerep, SW480 rerep, ELG1 repair inh)
COc1cc(OC)cc(C(C(=O)NCc2ccccc2)N(Cc2ccco2)C(=O)c2ccno2)c1 (stereo unspecified)	KB-V1 MDR tox inconclusive, ELG1 repair inh inconclusive
CC1CN(c2nc(N(C)c3ccccc3)nc(N)c2[N+](=O)[O-])CC(C)O1 (stereo unspecified)	KB-V1 MDR tox inconclusive, KB-3-1 cytotox inconclusive
O=C(O)c1cccc(NC(=O)c2cccc(NC(=O)C3CCCO3)c2)c1 (stereo unspecified)	ELG1 repair inh inconclusive
O=C1NC(=S)N/C1=C\c1ccc(N2CCOCC2)cc1	MCF10A rerep inconclusive, SW480 rerep 18µM, ELG1 repair inh inconclusive
O=C(NCC1CCOCC1)c1cc(COc2cccc(C(F)(F)F)c2)on1	ELG1 repair inh 16.4µM
O=C(Nc1ccccc1C(F)(F)F)N1CCN(c2ccc3nnc(-c4ccc(F)cc4)n3n2)CC1	ELG1 repair inh 12µM
Cc1nn(Cc2ccccc2Cl)c2sc(C(=O)Nc3ccccc3N3CCOCC3)cc12	MCF10A rerep 9.2µM, KB-V1 MDR tox inconclusive, KB-3-1 cytotox inconclusive, ELG1 repair inh 23µM
O=C(CS(=O)(=O)c1ccccc1)Nc1cccnc1	none
COc1ccc(C(=O)c2ccc(OC)c(OC)c2OC)cc1	MCF10A rerep 3.66µM, KB-V1 MDR tox 2.31µM, KB-3-1 cytotox 5.8µM, SW480 rerep 5.8µM (no result: ELG1 repair inh)
CC(=O)Nc1ccc(OCC(=O)Nc2ccc(Cl)c(S(=O)(=O)N3CCOCC3)c2)cc1	ELG1 repair inh 5.8µM (no result: MCF10A rerep, KB-V1 MDR tox, KB-3-1 cytotox, SW480 rerep)
CCCNc1nc(Nc2ccc(C)c(Cl)c2)c2cnn(C)c2n1	ELG1 repair inh 15µM
O=C(COc1ccc(Br)cc1CO)Nc1ccc(S(=O)(=O)N2CCCCC2)cc1	ELG1 repair inh 18µM

Assay outcomes deposited in PubChem BioAssay by National Center for Advancing Translational Sciences (NCATS).
